99 compounds from PubChem BioAssay AID620 (Sanford-Burnham Center for Chemical Genomics, 2007) can be followed below.

The campaign covered roughly 87,000 compounds. About 360 (0.41%) were called active. This is one part of a sample in which actives are shown more often than they occur. Rule as the data show it: active = cytotoxicity above about 50%; inactive = the rest.

The nature of the experiment: HT1080 cell viability loss – fluorescence readout (AID 620).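 Also: cells exposed to compound overnight then 4 h with Alamar Blue; 0% = vehicle DMSO and 100% = killing control.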 The settings on record: at 10 µM, hits give high values.
For the compound `O=C(Nc1ccc2c(c1)OCO2)OCc1ccccc1`, the cytotoxicity is 13.2% (inactive). The figure for `CC1=CC(C)(C)Nc2ccc(OC(=O)c3ccco3)cc21` is 59.2% (active); for `O=C(O)CSCCc1ccccn1` it is 8.2% (inactive). As to `CCOCCOC(=O)c1[nH]c2c(c1C)C(=O)CC(c1ccc(N(C)C)cc1)C2` (centres undefined), the cytotoxicity is -3.6% (inactive). In the case of `CC(C)CNC(=O)C1CCN(c2ccc(S(=O)(=O)N3CCOCC3)cc2Cl)CC1`, the cytotoxicity was -20.4% (inactive). The value for `CCn1ncc(Br)c1C(=O)NC(C)c1ccccc1` (centres undefined) was 9% (inactive); that for `CCOC(=O)CS(=O)(=O)c1nc(-c2ccc(F)cc2)cc(C(F)(F)F)n1` was 56.6% (active). As for `Nc1ccc(Br)c2c1C(=O)c1ccccc1C2=O`, the cytotoxicity is -18.1% (inactive). The value for `COCCn1nnnc1CN(Cc1ccco1)Cc1cc2cc3c(cc2[nH]c1=O)OCO3` was -10.7% (inactive); that for `Cc1ccc(C(=O)c2c(C)oc3c2C(=O)C(=O)c2ccccc2-3)cc1` was -5.2% (inactive). The value for `Cc1c(C(=O)Nc2ccc(-n3cnnn3)cc2)oc2ccccc12` was 26.2% (inactive); that for `CCOC(=O)c1[nH]c(C)c(C(=O)c2cc(F)ccc2F)c1C` was 57.2% (active). The figure for `CCOC(=O)CCP(=O)(O)C(C)(O)c1ccccc1` (centres undefined) is -7.3% (inactive). For `Cc1noc(C)c1C(=O)N1CCN(CCc2ccccc2)CC1`, the cytotoxicity is -0.7% (inactive). The value for `CCn1cc(C(=O)O)c(=O)c2cnc(N3CCN(C(=O)Nc4cccc5ccccc45)CC3)nc21` was -1.8% (inactive); that for `COc1ccc(OC)c(NS(=O)(=O)c2ccc3c(c2)n(C)c(=O)n3C)c1` was -7.2% (inactive); that for `CCC(=O)N1CCN(c2ccc(NC(=O)c3cc4ccccc4o3)cc2Cl)CC1` was 96.3% (active). The value for `Cc1cc2c(N)cccc2nn1` was -9.9% (inactive); that for `COc1ccccc1N1CCN(c2ncnc3c2oc2ccccc23)CC1` was -2.5% (inactive). As for `CCOC(=O)N1CCN(C(=O)c2ccc(CS(=O)(=O)c3ccc(OC)cc3)o2)CC1`, the cytotoxicity was 0.8% (inactive). The figure for `Cc1ccc(Oc2ccc(S(=O)(=O)N3CCOCC3)cc2C(N)=O)c(-n2nc3ccccc3n2)c1` is 53.4% (active); for `Nc1nc(SCC(=O)Nc2ccccc2-c2ccccc2)n[nH]1` it is 0.1% (inactive); for `O=C(CN1C(=O)NC(Cc2ccccc2)C1=O)Nc1ccccc1` (centres undefined) it is -3.1% (inactive). The value for `COC(=O)NCC(c1cccnc1)N1CCOCC1` (centres undefined) was 2.8% (inactive); that for `N#CC1=C(N)Oc2cc(O)ccc2C1c1cccs1` (centres undefined) was -3.3% (inactive); that for `CN1CCN(CCCN2c3ccccc3Sc3ccc(Cl)cc32)CC1` was 6% (inactive). Turning to `CCOc1ccc(NC(=O)CSc2nnc(C)n2CC2CCCO2)cc1` (centres undefined), the cytotoxicity is -2.7% (inactive).

Take `COC(=O)c1ccccc1NC1=C/C(=N\S(=O)(=O)c2cccs2)c2ccccc2C1=O`: the cytotoxicity is -53% (inactive). The figure for `CCc1ccc2c(c1)[C@]1(C(=O)N2)[C@@H]2C(=O)N(Cc3ccccc3)C(=O)[C@@H]2[C@@H]2CCCN21` is -2.5% (inactive). The figure for `c1cc2c(cc1C1CCCCC1)c1c3n2CCCNC3CCC1` (centres undefined) is 69.7% (active). As for `Cc1oc(C(=O)O)cc1COc1ccc2c(C)cc(=O)oc2c1`, the cytotoxicity was -7.7% (inactive). As to `O=C(COC(=O)c1cnccn1)NCCc1ccccc1`, the cytotoxicity was -15.3% (inactive).

As to `COc1ccc(-c2nc3ccccc3s2)cc1O`, the cytotoxicity is -4% (inactive). The value for `COn1c(=O)c(-c2cccs2)[n+]([O-])c2ccccc21` was -15.3% (inactive); that for `Cn1c(SCc2ccccc2Cl)nc2ccccc21` was 30.7% (inactive); that for `NC(=O)c1nsc(C(=O)N(CC(=O)NCc2ccc3c(c2)OCO3)C2CCCCC2)c1N` was -0.4% (inactive). The value for `CC1=C(C(=O)OCc2ccccc2)C(c2ccccc2OC(=O)c2ccc(I)cc2)NC(=O)N1CCCC(=O)O` (centres undefined) was -5.3% (inactive); that for `CCOC(=O)c1[nH]c(C)c(C(=O)OCC)c1C` was 2.3% (inactive). The figure for `O=C(CCl)Nc1cc(-c2ccccc2)nn1-c1ccccc1` is 54.1% (active); for `CCSc1nnc(NC(=O)c2csc(C)c2)s1` it is 25.7% (inactive); for `CCOC(=O)Nc1sc(C(=O)N(CC)CC)c(C)c1C(=O)OCC` it is -6% (inactive). Consider `O=C(C1c2ccccc2Oc2ccccc21)N1CCN(c2ccc(Cl)cc2)CC1`, for which the cytotoxicity was -1.1% (inactive). The figure for `CC(=O)c1ccc(Oc2cc(C)nc(NCc3ccccc3)n2)cc1` is -1% (inactive); for `O=[N+]([O-])/C(C(Cl)=C(Cl)Cl)=C(\Nc1ccc(F)cc1)n1cncn1` it is 10.6% (inactive); for `Cc1nnc(SCCn2c(N3CCN(C)CC3)nc3c2c(=O)[nH]c(=O)n3C)s1` it is -10.1% (inactive). The figure for `CCn1c(SCC(=O)Nc2ccc3c(c2)OCO3)nnc1-c1cnccn1` is 102% (active); for `C=CCSc1nccc(-c2nn(-c3ccc(C)cc3)ccc2=O)n1` it is 44.5% (inactive); for `COc1cc(C)c(C(C)C)cc1S(=O)(=O)n1cnc(C)c1` it is 61.2% (active). For `Cc1ccc(NC(=O)c2oc3c(c2C)C(=O)CC(C)(C)C3)cc1`, the cytotoxicity was -0.8% (inactive). The value for `CCOc1ccc(-c2nc(S(=O)(=O)c3ccccc3)c(NCc3cccnc3)o2)cc1` was 0.3% (inactive); that for `Cc1ccc(C)c(N2CCN(C(=O)c3ccc(CS(=O)(=O)c4ccccc4C)o3)CC2)c1` was 34% (inactive); that for `CCCOc1ccc2ccccc2c1/C=N/n1c(C)nnc1-n1nc(C)cc1C` was 61.6% (active). Regarding `COc1ccccc1NC(=O)N(Cc1ccco1)Cc1cc2cc(C)cc(C)c2[nH]c1=O`, the cytotoxicity was 3.9% (inactive). The figure for `CCOC(=O)N1CCN(C(=O)c2cnsn2)CC1` is -5.1% (inactive); for `O=C(CNS(=O)(=O)c1ccc(F)cc1)N1CCN(c2ccccc2)CC1` it is 7% (inactive); for `Cc1cccc(N2CCN(C(=O)c3ccncc3)CC2)c1C` it is 21.3% (inactive). The value for `COc1ccc2cc(C(c3nnnn3Cc3ccccc3)N3CCCCCC3)c(=O)[nH]c2c1` (centres undefined) was 17.3% (inactive); that for `COc1ccccc1CNC(=O)C(=O)NCC1CCCO1` (centres undefined) was 0.9% (inactive); that for `Brc1ccc(C2C3=C(Nc4ncnn42)c2ccccc2OC3c2ccncc2)cc1` (centres undefined) was 44.4% (inactive). Take `Cc1n[nH]c(C)c1S(=O)(=O)N1CCCC(C(=O)NCc2cccs2)C1` (centres undefined): the cytotoxicity was 2.8% (inactive). Turning to `COc1cc(C)c(C(C)C)cc1S(=O)(=O)n1ccnc1`, the cytotoxicity was -1.7% (inactive). The value for `COc1ccccc1-c1cc(C(=O)Nc2cccnc2)no1` was 58.1% (active); that for `N#Cc1c(-c2ccc(Cl)cc2)ccn2nc(C3CCCCC3)nc12` was -4% (inactive); that for `N#CCSc1nnc(Cc2cccs2)n1C1CCCCC1` was 11.1% (inactive). `CCc1c(C)nc2ncnn2c1NCCc1ccc(OC)cc1`: the cytotoxicity was 61.9% (active). The figure for `CCOC(=O)c1c(C)[nH]c(C(=O)OCC(=O)Nc2cc(C)ccc2OC)c1C` is -1.2% (inactive); for `CCSc1nccc(-c2nn(-c3ccc(C)cc3)ccc2=O)n1` it is 29% (inactive). Turning to `COc1ccc(CNC(=O)Nc2ccc(C)cc2)cc1`, the cytotoxicity was -2.8% (inactive). The figure for `CCC1=Nc2cc(C(=O)NCCCOC)ccc2Sc2ccccc21` is 68.1% (active); for `COc1ccccc1-n1cnc2cc(NCc3cccs3)ccc21` it is 60% (active). The value for `CCNc1nc(NC(C)C)nc(NS(=O)(=O)c2ccc(Cl)cc2)n1` was -8.8% (inactive); that for `CC1=CC(=O)C=C(C)C1=NOS(=O)(=O)c1ccccc1` was 51.3% (active); that for `Cc1cc(C(=O)COc2cccc(-n3cnnn3)c2)c(C)n1-c1ccccc1` was 27% (inactive). The value for `O=C(CCN1C(=O)C2C3C=CC(C3)C2C1=O)N1CCN(c2ccc(F)cc2)CC1` (centres undefined) was 0.6% (inactive). With `COc1ccc(OC)c(-n2nnnc2SCC(=O)Nc2ccc(C(=O)N3CCCCC3)cc2)c1`, the cytotoxicity is -11.6% (inactive). The value for `Cc1cccc2cc(CN(CCN3CCOCC3)C(=O)Nc3ccccc3F)c(=O)[nH]c12` was 13.6% (inactive); that for `COc1ccc(Nc2nc(C)cc(C)c2C(N)=O)cc1` was 3.9% (inactive). As to `COc1ccc(S(=O)(=O)Nc2cc3c4c(oc3c3ccccc23)CC(C)(C)CC4=O)cc1`, the cytotoxicity is -13.5% (inactive). For the compound `Cc1ccc(C(C(=O)NCc2ccccc2)N(C(=O)c2csnn2)c2cccc3ccccc23)o1` (centres undefined), the cytotoxicity was -5.1% (inactive). `COc1cc(OC)cc(-n2nnnc2SCC(=O)N2CCCC2)c1`: the cytotoxicity was -5.2% (inactive). As to `COc1ccccc1N(CC(=O)NC1CCCCC1)S(C)(=O)=O`, the cytotoxicity is -0.7% (inactive).

Consider `COc1cc(C)c(Cl)cc1S(=O)(=O)n1cnc(C)c1`, for which the cytotoxicity is -1.4% (inactive). Regarding `CCOc1ccc2nc(SCC)[nH]c2c1`, the cytotoxicity is 15.4% (inactive).

Take `CCSC1=C(C#N)C(c2ccc(C)s2)CC(=O)N1` (centres undefined): the cytotoxicity was 0.8% (inactive). On to `CC(=O)c1c(C)[nH]c(C(=O)N2CCN(c3ccc(F)cc3)CC2)c1C`, for which the cytotoxicity is -1.4% (inactive). The value for `C(=C\c1ccccc1)/CSc1nnc(-c2ccncc2)n1Cc1ccco1` was -2.1% (inactive); that for `COC(=O)c1ccc(C(=O)OC)c(NC(=O)CSc2nc(-c3ccco3)cc(C(F)(F)F)n2)c1` was 5.6% (inactive).

With `COC(=O)C1=C(C)N(CCc2ccccc2)C(=O)C1(NS(=O)(=O)c1ccc(NC(C)=O)cc1)C(F)(F)F` (centres undefined), the cytotoxicity is -19.4% (inactive). The figure for `CCOC(=O)CSC1=C(C#N)C(c2ccc(Cl)cc2)CC(=O)N1` (centres undefined) is 2.7% (inactive); for `CCc1ccccc1NS(=O)(=O)c1ccc2[nH]cc(C(=O)NCC3CCCO3)c(=O)c2c1` (centres undefined) it is 3.1% (inactive); for `CN(C)c1ccc(C(=O)C(O)c2ccccc2)cc1` (centres undefined) it is -14% (inactive). The figure for `COc1ccc(CS(=O)(=O)/C(Cl)=C(/Cl)C(=O)Nc2ccc(OC)nc2)cc1` is 63.1% (active); for `CC[Si](CC)(CC)c1c2c(nc3ccc(OC)cc13)-c1cccc(=O)n1C2` it is -6.3% (inactive). The value for `Cc1nn(-c2ccc(F)cc2)c2sc(C(=O)N3CCCCCC3)cc12` was -14% (inactive).

For `COc1ccc(-n2nnnc2-c2ccccc2)cc1`, the cytotoxicity is 58.8% (active). The figure for `CCC(=O)Nc1nonc1-c1nc2ccccc2n1CC(C)C` is 2.9% (inactive). On to `Cc1c(C(=O)OC2CCC(C)CC2)[nH]c2c1C(=O)CCC2` (centres undefined), for which the cytotoxicity was 0.6% (inactive). The value for `Cc1cc(=O)oc(C)c1C(=O)N1CCN(c2ccc(F)cc2)CC1` was 5.9% (inactive); that for `O=C(O)Cc1ccc(C(=O)c2cccs2)s1` was 6.9% (inactive).
